Entries with a potency or affinity are not part of this list. Calls of active or inactive are those of the source.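 Rule for the calls: active = signal-lowering compounds whose fitted half-maximal concentration is at or below twice the top tested dose in every run; inconclusive = runs disagree, flat 30 to 70% inhibition, or poor curve fit; inactive = the rest.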
molecular target: Protein S100-A4 (Homo sapiens) (UniProt P26447); assay: human S100A4 peptide interaction inhibition curves – biochemical, fluorescence polarization, cherry-picked hits, dose response (AID 687001); details: FP, S100A4/TAMRA-myosin IIA peptide binding; series mostly up to 11 µM
Sequence (P26447 whole entry, looked up): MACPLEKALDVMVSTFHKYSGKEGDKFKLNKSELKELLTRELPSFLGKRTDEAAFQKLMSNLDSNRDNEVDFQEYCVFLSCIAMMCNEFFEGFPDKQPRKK

outcome, inactive:
Cc1cccc(-c2oc3ccc(-c4ccc5c(c4)OCO5)cc3c2-c2ccc(OC3CCCCO3)cc2)c1 (centres undefined)
CCc1ccc(C(=O)NNC(=O)c2cccc(N3C(=O)CCC3=O)c2)cc1
Cc1ccccc1CNS(=O)(=O)c1c(C(=O)N2CCCC2)c(C)n(C)c1C
COc1ccc(CN2CCC(C(=O)Nc3ccc(Oc4cccnc4)cc3)CC2)c(C)c1C
COc1cc(S(=O)(=O)N2CCOCC2)cc(C(=O)c2nccn2C)c1OC
O=C(O)[C@@H]1[C@@H](CO)[C@@H]2Cn3c(ccc(/C=C/c4ccccc4)c3=O)[C@@H]2N1C(=O)C1CCCC1
CCC(=O)N1C[C@@H]2[C@H](c3ccccc31)[C@@H](CO)N2C(=O)CC
CO[C@H]1CC[C@H]2CCN(C)C(=O)[C@@H](C)[C@H](OC)CN(C)C(=O)c3cc(C#N)ccc3OC[C@H]1O2
Cc1ccc2c(c1)C(c1ccccc1)N(C(=O)c1ccccc1[N+](=O)[O-])CC(=O)N2 (centres undefined)
COc1ccc2oc(C)c(C(=O)c3ccc(C)cc3)c2c1
CCC(c1nc2ccccc2[nH]1)n1c(-c2cccnc2)nc2ccccc21 (centres undefined)
C[C@H]1CN([C@@H](C)CO)C(=O)c2cc(Br)cnc2O[C@H]1CN(C)C(=O)c1ccccc1F
Cc1ccc(N2CCN(C(=O)c3[nH]c(C(F)(F)F)nc3-c3ccccc3)CC2)cc1
O=C(/C=C/c1cc(Br)ccc1F)OCC(=O)N1CCOCC1
Cc1cc(C(=O)NC2CCCN(Cc3ccc(Cl)cc3)C2)n(C)n1 (centres undefined)
O=C(Cc1c(F)cccc1Cl)Nc1ccccn1
COc1ccccc1CNC(=O)COC(=O)CSc1ccc(Cl)cc1
COC(=O)C1=C(C)N(C)C(=O)NC1c1cc(Cl)c(O)c(OC)c1 (centres undefined)
CC(C)NC(=O)N(C)C[C@H]1Oc2ccc(NC(=O)CCCN(C)C)cc2C(=O)N([C@H](C)CO)C[C@H]1C
COc1ccc(Cl)cc1-c1cc(C(=O)N[C@H](C)c2ccccc2)[nH]n1
COc1ccc(NC(=O)Nc2ccc3c(c2)CC(=O)N([C@@H](C)CO)C[C@@H](C)[C@H](CN(C)Cc2ccccc2)O3)cc1
O=C(C[C@@H]1C[C@H]2c3cc(NC(=O)NC4CCCC4)ccc3O[C@H]2[C@H](CO)O1)NCCc1ccccc1
CC(C)OCCCNC(=O)c1ccccc1NC(=O)C1=CSCCO1
CCC(=O)N1CC(=O)N2[C@H](CO)[C@H](c3ccc(C#CC4CCCC4)cc3)[C@H]2C1
CCOC(=O)[C@]12CCC=C1N(Cc1ccc3c(c1)OCO3)C(=O)[C@H](CC(=O)NCc1cccc(C(F)(F)F)c1)C2
COCCN(C(=O)CSc1nc2ccc(OC)cc2[nH]1)c1c(N)n(Cc2ccccc2)c(=O)[nH]c1=O
CSCCC(NC(=O)c1ccccc1Cl)C(=O)NCC(c1cccs1)N(C)C (centres undefined)
C[C@@H]1CN([C@@H](C)CO)C(=O)Cc2cc(NC(=O)CCN3CCOCC3)ccc2O[C@@H]1CN(C)C
Nc1[nH]c(C(=O)c2ccccc2)c(-c2ccccc2C(F)(F)F)c1C(=O)NCc1cccc2ccccc12
CN(CC1CCCN(CCc2ccc(Cl)cc2)C1)C(=O)CC(F)(F)F (centres undefined)
CCCC(=O)Nc1ccc2c(c1)OC[C@@H](C)N(Cc1ccncc1)C[C@H](C)[C@H](OC)CN(C)C2=O
CCOC(=O)c1c(S(=O)(=O)N2CCCC(C(=O)Nc3ccc(C)cn3)C2)c(C)n(C)c1C (centres undefined)
O=C(CC(F)(F)F)N1C[C@@H]2[C@H](c3ccccc31)[C@@H](CO)N2CC1CCOCC1
CC(C)(C)[C@H]1COC(=O)CC/C=C\C[C@H](CC(=O)N(CCO)Cc2ccccc2)C(=O)N1
O=c1[nH][nH]c(=O)c2nc(Nc3ccccc3)ncc12
O=C(Nc1ccc(S(=O)(=O)N2CCCCC2)cc1)C1CC(=O)N(Cc2ccccc2)C1 (centres undefined)
C[C@H]1CN([C@@H](C)CO)C(=O)c2cc(NC(=O)CCCCCC(=O)Nc3ccccc3N)ccc2O[C@H]1CN(C)S(=O)(=O)c1cccs1
COc1ccc(N2CC(C(=O)Nc3ccccc3N3CCCC3)CC2=O)c(OC)c1 (centres undefined)
CCCn1cnc2c(oc3ccccc32)c1=O

Source: PubChem BioAssay AID687001 (Broad Institute, 2013)
